# Most compounds without a hit are left out; they make up all but 1.6% or so of the library.
# KCNQ2 inh – inhibitors of rat KCNQ2 potassium channel. CHO-K1 KCNQ2, FluxOR thallium flux, 20 min; stronger effect = lower value. B-score at 10 µM. hit rate 1.1% among 310,000;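 active = fluorescence ratio B-score at most minus 3 library SDs, with starting brightness B-score within 2 library SDs, cut at about -5.5 in these data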
# Target sequence (O88943 whole entry, looked up): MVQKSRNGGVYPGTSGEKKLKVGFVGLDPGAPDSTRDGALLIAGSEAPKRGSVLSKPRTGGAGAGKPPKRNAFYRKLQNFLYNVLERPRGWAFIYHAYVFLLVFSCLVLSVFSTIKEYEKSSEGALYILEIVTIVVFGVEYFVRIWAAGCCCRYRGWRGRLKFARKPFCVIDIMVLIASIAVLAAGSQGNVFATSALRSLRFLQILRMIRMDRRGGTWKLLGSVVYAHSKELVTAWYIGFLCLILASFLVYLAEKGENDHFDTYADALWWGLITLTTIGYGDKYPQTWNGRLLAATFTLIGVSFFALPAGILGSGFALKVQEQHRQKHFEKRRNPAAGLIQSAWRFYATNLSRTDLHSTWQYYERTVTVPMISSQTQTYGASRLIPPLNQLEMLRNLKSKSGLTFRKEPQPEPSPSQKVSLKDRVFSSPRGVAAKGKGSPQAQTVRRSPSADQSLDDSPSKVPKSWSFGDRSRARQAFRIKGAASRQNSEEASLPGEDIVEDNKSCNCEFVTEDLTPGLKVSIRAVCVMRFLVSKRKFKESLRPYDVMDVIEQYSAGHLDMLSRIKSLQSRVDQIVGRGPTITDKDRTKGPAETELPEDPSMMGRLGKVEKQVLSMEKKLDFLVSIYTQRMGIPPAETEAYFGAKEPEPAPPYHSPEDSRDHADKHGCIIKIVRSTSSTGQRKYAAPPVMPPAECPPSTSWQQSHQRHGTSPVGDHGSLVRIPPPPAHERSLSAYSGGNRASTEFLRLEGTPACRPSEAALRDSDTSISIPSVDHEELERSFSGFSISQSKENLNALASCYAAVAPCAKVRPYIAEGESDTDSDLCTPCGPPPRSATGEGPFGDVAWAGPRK
# KCNQ2 pot – KCNQ2 (rat) channel potentiation; O88943; AID 2239; hit rate 0.54% among 310,000; CHO-K1 KCNQ2, FluxOR thallium flux fluorescence; stronger effect = higher value; B-score at 10 µM;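 active = fluorescence ratio B-score at least 3 SD of library B-scores, with initial fluorescence B-score within 3 of them, cut at about 5.3 in these data; same plate scores as AID 2156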;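 also: B-score of peak minus minimum over baseline fluorescence ratio after K+ and Tl+ stimulus; positive B-score means potentiation of KCNQ2 with more thallium influx and brighter signal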
# * = called active by the depositor; i = inactive; . = not tested or not shown.
SMILES,KCNQ2 inh,KCNQ2 pot
O=C(NCc1cccc(F)c1)C1CCC(=O)N(CC2CCCCC2)C1 (configuration not stated),i,0.89
COc1ccc(NC(=O)c2ccc3nc(-c4ccccc4)c(-c4ccccc4)nc3c2)c(OC)c1,i,.
COc1cccc(Cn2cc(C)cc(NC(=O)NCc3ccccc3)c2=O)c1,i,.
COCCSc1nnc(NC(=O)C2CC(=O)N(CCc3ccc(F)cc3)C2)s1 (configuration not stated),i,.
CC(C)CC(=O)c1c[nH]c(C(=O)NCc2ccc(F)cc2)c1,i,0.02
COC(=O)COc1ccc(C(C2C(=O)CC(C)(C)CC2=O)C2C(=O)CC(C)(C)CC2=O)cc1,i,0.08
Cc1cccc(CSc2nc3sc(C)c(C)c3c(=O)n2Cc2ccco2)c1,i,0.57
Cc1ccc2nc(C)c3c(c2c1)OC(C(C)(Cl)Br)C3 (configuration not stated),-5.69*,-5.69
CN(C)S(=O)(=O)N1CCc2ccc(NC(=O)c3ccc(C(F)(F)F)cc3)cc2C1,i,.
O=C(NCCc1ccccc1)C1CC(=O)N(C2CCCCC2)C1 (configuration not stated),i,.
CC(=O)NC1C(OCc2ccccc2)OC2COC(c3ccccc3)OC2C1OCC(=O)O (configuration not stated),i,0.52
O=C(NCc1ccc2c(c1)OCO2)c1ccc(N2CCCCCC2)c([N+](=O)[O-])c1,i,2.51
Cc1ccc(OCC(=O)NC2CCSc3ccccc32)cc1 (configuration not stated),-5.94*,-5.94
COc1ccc(C)cc1NC(=O)C1CCN(S(C)(=O)=O)CC1,i,.
CCN1/C(=C/C=C/c2oc3ccc(-c4ccccc4)cc3[n+]2CC)Oc2ccc(-c3ccccc3)cc21,i,.
O=C(/C=C/c1ccc([N+](=O)[O-])cc1)c1ccco1,-7.34*,-7.34
COc1cc(CCC(=O)NCCc2ccc(F)cc2)cc(OC)c1OC,i,2.02
COc1ccc(CNc2ccccc2)cc1Br,i,.
OCCNCc1cc(Br)ccc1OCc1ccc(Cl)cc1,i,0.2
CCOC(=O)CN1N=C(c2ccc(Cl)cc2)CCC1=O,i,0.35
C=C(C)CNC(=S)N/N=C/C1=CCC2CC1C2(C)C (configuration not stated),i,1.37
Cn1c(=O)c(C(=O)N2CCc3ccccc32)cc2cccnc21,i,1.79
CCCCC1(Cc2cccc([N+](=O)[O-])c2)C(=O)N(c2ccccc2)N(c2ccccc2)C1=O,-6.93*,-6.93
Cc1ccc(S(=O)(=O)N2CC=C(C(=O)NCc3ccc(F)cc3)CC2)cc1,i,0.02
CCn1ccc(-c2ccccc2)c(C#N)c1=O,i,.
SMILES,KCNQ2 inh,KCNQ2 pot
COC(=O)c1ccccc1NC(=O)c1nc(S(=O)(=O)Cc2ccccc2)ncc1Cl,i,.
COC(=O)C1=CN(c2ccc(OC)cc2)C=C(C(=O)OC)C1c1ccc([N+](=O)[O-])cc1,-5.62*,-5.62
CC(NC(=O)c1ccccc1Br)c1ccc2c(c1)CCCC2 (configuration not stated),i,.
CC(C)c1ccc(CCNC(=O)CSC(=S)N2CCCC2)cc1,i,0.36
Cc1cc(OCC(=O)N2CCc3ccccc3C2)c2c(-c3ccccc3)cc(=O)oc2c1,-7.55*,-7.55
Cc1ccc(Cl)cc1N1CCN(C(=O)C(C)n2ncn3cccc3c2=O)CC1 (configuration not stated),-5.76*,-5.76
CN(C)CCN(C(=O)c1ccc2c(c1)CCCC2)c1nc2cc3c(cc2s1)OCCO3,-7.82*,-7.82
O=C(Nc1ccccc1F)c1cc(-c2ccco2)nc2ccccc12,i,0.04
O=C(COc1ccc(F)cc1)N1c2ccccc2CCc2ccccc21,i,.
CC(OC(=O)c1ccccc1NS(=O)(=O)c1cccc(C(F)(F)F)c1)C(=O)N(C)Cc1ccccc1 (configuration not stated),-6.47*,-6.47
CC(C)=CC1C(C(=O)Nc2ccc(S(=O)(=O)N3CCOCC3)cc2)C1(C)C (configuration not stated),i,0.27
O=C(CCN1CCN(Cc2ccccc2)CC1)NNC(=O)Nc1cccc([N+](=O)[O-])c1,i,.
CC1CCCN(C(=O)COC(=O)Cc2c(F)cccc2Cl)C1 (configuration not stated),i,0.84
Cc1csc(N2CCCC2c2nc3cc(Cl)c(N4CCCCC4)cc3n2CCOCCO)n1 (configuration not stated),i,1.38
CN(C)S(=O)(=O)NCC1CCCN(Cc2cc3ccccc3s2)C1 (configuration not stated),i,1.57
CC(NC(=O)c1ccccc1)c1nnc(SCC(=O)Nc2nnc(C3CC3)s2)n1C (configuration not stated),i,2.61
CCCn1c(=O)c(C(=O)NCCc2ccc(OC)c(OC)c2)c(O)c2ccccc21,-6.18*,-6.18
Cc1ccc2c(C)c(C(=O)NCCN3CCOC3=O)oc2c1C,i,5.47*
O=C(CC1SC(=Nc2ccccc2)N(CCc2ccccn2)C1=O)Nc1ccc(F)cc1 (configuration not stated),i,0.03
COc1ccc(/C=C2\C(=O)N(Cc3ccc(F)cc3)CC(=O)N2Cc2ccccc2)cc1,-6.09*,-6.09
Cc1ccc(S(=O)(=O)N2CCC(C(=O)OCC(=O)N3CCC(C)CC3)CC2)cc1C,i,0.18
CCCn1c(=O)c(C(=O)NCCc2ccc(Cl)cc2)c(O)c2ccccc21,-5.56*,-5.56
CC1(C)Cc2cccc(OCC(=O)N3CCN(c4ccccc4Cl)CC3)c2O1,-6.17*,-6.17
CC1CCCN(S(=O)(=O)c2cc3c4c(c2)C(C)C(=O)N4CCC3)C1 (configuration not stated),i,.
CC(C)CC(=O)Nc1c(C(=O)N2CCN(Cc3ccccc3)CC2)oc2ccccc12,i,.
SMILES,KCNQ2 inh,KCNQ2 pot
COC(=O)c1ccc2c(=O)[nH]c(COC(=O)CCC(=O)c3ccc(Cl)cc3)nc2c1,i,.
O=C(COc1ccc(Cl)cc1)NNC(=O)c1ccc2c(=O)n3c(nc2c1)CCC3,i,0.23
Cc1ccc(N(C)S(=O)(=O)c2ccc(-c3cc(C)no3)s2)cc1,-6.52*,-6.52
CCOC(=O)C1CCCN(CC(=O)NC2=Nc3ccccc3N=C(C)C2c2ccccc2)C1 (configuration not stated),i,.
O=C(c1ccccc1)N1CCc2ccccc21,i,.
CC(=O)Nc1ccc(S(=O)(=O)NCCC(=O)N2CCc3ccccc32)cc1,i,1.02
CCn1c(COc2cccc(OC)c2)nnc1SCC(=O)Nc1ccccc1C(=O)OC,-5.71*,-5.71
CCOC(=O)CNC(=S)n1ncnc1N,i,.
Cc1ccc(C)c(NC(=O)c2ccccc2C(=O)c2ccccc2)c1,-6.01*,-6.01
CN(CC(=O)Nc1ccc(F)c(F)c1F)C(=O)C1CCC1,i,.
COc1ccccc1N1CCN(/N=C/c2ccc(Cl)c([N+](=O)[O-])c2)CC1,-6.1*,-6.1
